The whole screen tested about 330,000 compounds, of which about 1,900 (0.58%) were called active. Inconclusive results (about 4%) are left out. Rule as the data show it: inconclusive = inhibition above about 70% without an active follow-up result; inactive = below that. These entries were drawn from the full list. Results with a measured potency or affinity are listed apart.

The assay in a line: M. tuberculosis growth inhibition, HTS (AID 449762).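 Also: bacterial growth assessed after seven days of incubation.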 The conditions noted are these: M. tuberculosis H37Rv growth inhibition, 7H9 media; at 25 µM; stronger effect = higher value.
For the molecule `Cc1c(Cl)cccc1NC(=O)c1cc(-c2ccco2)on1`, the inhibition (as a rule, the relative decrease from the control value, in per cent) was 3.35% (inactive).

As for `O=C(Nc1cccnc1Cl)c1cc(-c2ccc(Cl)cc2)on1`, the inhibition was 5.26% (inactive).

With `O=[N+]([O-])c1ccc(-c2cnc(SCc3ccccc3Cl)[nH]2)cc1`, the inhibition is -2.76% (inactive).

On to `COc1ccccc1CSc1ncc(-c2ccc([N+](=O)[O-])cc2)[nH]1`, for which the inhibition was -2.06% (inactive).

For `COCC(=O)N1CCC(Oc2cccc(C(=O)NCc3ccccn3)c2)CC1`, the inhibition is -0.85% (inactive).

Take `O=C(O)CCN1C(=O)C(=C2CCCCCC2)SC1=S`: the inhibition is -3.58% (inactive).

In the case of `CCCCN1C(=O)/C(=C2/C=CC=CN2C)SC1=S`, the inhibition was -5.48% (inactive).

Turning to `CCCCn1nc2cc(C(=O)NCc3ccc(OC(F)(F)F)cc3)ccc2c1OC`, the inhibition is 6.36% (inactive).

For the molecule `O=C(NN1CCOCC1)C12CC3CC(CC(C3)C1)C2`, the inhibition is -3.63% (inactive).

In the case of `COc1ccc2c3c([nH]c2c1)[C@H]1C[C@H]2[C@H](C[C@@H](O)[C@H](OC)[C@H]2C(=O)O)CN1CC3`, the inhibition was 1.26% (inactive).

For the molecule `COc1ccc2c3c([nH]c2c1)C1CC2C(CC(O)C(OC)C2C(=O)O)CN1CC3` (stereo not given), the inhibition was -4.38% (inactive).

As for `C=Cn1nc(C)c2ccccc2c1=O`, the inhibition was -3.9% (inactive).

Consider `COC(=O)c1cc(=O)n(Cc2ccc(F)cc2)c(=Nc2ccccc2)s1`, for which the inhibition is 4.7% (inactive).

Turning to `COC(=O)c1cc(=O)n(CCc2ccccc2)c(=Nc2ccc(F)cc2)s1`, the inhibition is 4.1% (inactive).

For the molecule `COc1cccc(NC(=O)[C@H](CC(C)C)NC(=O)N2CCn3c2nc2ccccc23)c1`, the inhibition is 11.4% (inactive).

`NC(=O)[C@H](Cc1cc2ccccc2s1)NC(=O)[C@@H]1CC2(CC(c3cccc(NC(=O)[C@@H]4CCC(=O)N4)c3)=NO2)CN1C(=O)c1ccccc1` (stereo not given in full): the inhibition is -4.74% (inactive).

`NC(=O)C1CCN(CCCNC2CC(=O)N(Cc3ccc(N4CCCC4=O)cc3)C2=O)CC1` (stereo not given): the inhibition was -6.69% (inactive).

As for `Nc1cc(C(=O)OCC(=O)NNC(=O)c2ccccc2)ccc1Cl`, the inhibition was 35.4% (inactive).

For `Nc1cc(C(=O)OCC(=O)NNC(=O)c2ccccc2F)ccc1Cl`, the inhibition was 25.6% (inactive).

For `CCOc1cc(Cl)c(CNCCCN2CCOCC2)cc1OC`, the inhibition is 5.34% (inactive).

On to `CCOC(=O)c1c(C)[nH]c(C(=O)COC(=O)c2cc(C)oc2C)c1C`, for which the inhibition is -7.77% (inactive).

For the molecule `N#Cc1ccc(-c2ccc3c(c2)OCO3)nc1SCC(=O)OCc1ccccc1`, the inhibition is -7.31% (inactive).

`COc1ccc(-c2ccc(C#N)c(SCC(=O)NCCc3ccccc3)n2)cc1OC`: the inhibition is 8.95% (inactive).

For the molecule `S=C(NC1CCCCC1)N1CCN(Cc2ccccc2Cl)CC1`, the inhibition is 1.74% (inactive).

On to `COc1ccc2c(COC(=O)CCS(=O)(=O)c3ccccc3)cc(=O)oc2c1`, for which the inhibition was -17.5% (inactive).

Regarding `Cn1c(SCc2nc3ccccc3c(=O)[nH]2)nc2ccccc21`, the inhibition was 1.19% (inactive).

As for `O=c1[nH]c(CSc2ccccn2)nc2ccccc12`, the inhibition was 3.19% (inactive).

For the molecule `O=C(c1ccco1)N1CCN(C(=S)Nc2ccc(Br)cc2Cl)CC1`, the inhibition is -10.4% (inactive).

With `COC(=O)c1cc(-c2ccccc2)on1`, the inhibition is 69.8% (inactive).

For the molecule `COc1cccc(-c2cc(C(=O)O)no2)c1`, the inhibition is -0.44% (inactive).

`CCOc1ccc(NC(=O)COc2nsnc2N2CCOCC2)cc1`: the inhibition is -1.39% (inactive).

Regarding `CCN(c1ccccc1)S(=O)(=O)c1ccc(Cl)c(NC(=O)COC(=O)c2ccc[nH]c2=O)c1`, the inhibition is -8.08% (inactive).

Consider `CCCCCCn1nc(C(=O)OCC(=O)c2c(N)n(C)c(=O)n(C)c2=O)c2ccccc2c1=O`, for which the inhibition is 9.07% (inactive).

With `COc1ccc2c3n(nc2c1)CCN=C3c1ccc(Cl)cc1`, the inhibition was 4.84% (inactive).

As to `COc1ccc(C2=NCCn3nc4cc(OC)ccc4c32)cc1`, the inhibition was 1.06% (inactive).

As for `O=C(NCCCn1ccnc1)c1cc2cc([N+](=O)[O-])ccc2oc1=O`, the inhibition is -5.35% (inactive).

Take `Cc1ccc2[nH]c(C)c(CCNC(=O)c3c(N)no[n+]3[O-])c2c1`: the inhibition was -0.11% (inactive).

In the case of `O=C(NC1CCCCC1)C(c1cccs1)N(CC1CCCO1)C(=O)c1csnn1` (stereo not given), the inhibition is -12% (inactive).

Take `CC(=O)c1ccc(S(=O)(=O)N2CCc3ccccc3C2)cc1`: the inhibition was 0.34% (inactive).

As for `CCOC(=O)N1CCN(C(=O)CSc2nnc(-c3ccccc3OC)o2)CC1`, the inhibition was 41.9% (inactive).

Regarding `CC1CC(C)CN(C(=O)CSc2nnc(-c3ccc(Cl)s3)o2)C1` (stereo not given), the inhibition is 20.5% (inactive).

Take `O=C(c1cc2n(n1)C(C(F)(F)F)CC(c1ccc(F)cc1)N2)N1CCCC1` (stereo not given): the inhibition was -3.19% (inactive).

Consider `O=C(Nc1cccnc1Cl)c1cccc(F)c1`, for which the inhibition is 9.84% (inactive).

As for `CC(C)NC(=O)COC(=O)c1cc(Br)ccc1Cl`, the inhibition was 21.9% (inactive).

In the case of `CC(C)(C)NC(=O)COC(=O)c1ccc(F)cc1Cl`, the inhibition was 49.4% (inactive).

With `COc1ccc(NC(=O)CCC(=O)Nc2nnc(C3CCCCC3)s2)c(OC)c1`, the inhibition was 7.63% (inactive).

For the molecule `OCC1(Cc2cccc(Cl)c2)CCCN(Cc2ccc(F)c(F)c2)C1` (stereo not given), the inhibition is 16.1% (inactive).

Regarding `Cc1cc(CN2CCCC(CO)(Cc3cccc(Cl)c3)C2)n[nH]1` (stereo not given), the inhibition was 2.25% (inactive).

As to `c1ccc(-c2nc3ccccc3[nH]2)cc1`, the inhibition was 9.27% (inactive).

For the molecule `c1ccc2nc3c(nc2c1)[nH]c1ccccc13`, the inhibition was -2.41% (inactive).

As to `CC1(C)Cc2c(cnn2-c2cccc(F)c2)C(NC(=O)CSc2ccncc2)C1` (stereo not given), the inhibition was -11.2% (inactive).

Regarding `CCCCN1C(=N)N([C@@H](C)CN2CCC[C@H]2CN2C(N)=NC[C@H]2CC(C)C)C[C@H]1[C@H](C)CC`, the inhibition was -9.24% (inactive).

For `O=c1c2ccccc2oc2cc(NCCCn3ccnc3)ccc12`, the inhibition was 64.1% (inactive).

On to `O=c1c2ccccc2oc2ccc(NCCCn3ccnc3)cc12`, for which the inhibition is -0.23% (inactive).

On to `Nc1c(C(=O)Nc2ccc3c(c2)OCCO3)nnn1Cc1ccc(Cl)cc1`, for which the inhibition was 0.83% (inactive).

Consider `CCN(CC)c1ccccc1`, for which the inhibition is 5.27% (inactive).

Regarding `Nc1ccc(N(CCO)CCO)cc1`, the inhibition is 6.03% (inactive).

Take `O=C(NCc1ccc(Cl)cc1)C1CCN(c2cnccn2)CC1`: the inhibition was 1.73% (inactive).

`Cc1ccc(NC(=O)Cn2cccc2)cc1`: the inhibition was 3.9% (inactive).

As for `CC(C)(C)c1csc(NNC(=O)c2ccc(Br)cc2)n1`, the inhibition was 66.5% (inactive).

In the case of `COc1ccc2[nH]c3c(c2c1)CCN1C(=O)N([C@@H](C)C(=O)NCCc2ccc(OC)c(OC)c2)C(=O)[C@]31C`, the inhibition was -11.9% (inactive).

On to `CN(C)/C=C1/C(=O)N(c2ccc([N+](=O)[O-])cc2)N=C1c1ccccc1`, for which the inhibition was 0.35% (inactive).

`CN(C)/C=C1\C(=O)N(c2ccc([N+](=O)[O-])cc2)N=C1c1ccccc1`: the inhibition was -2.09% (inactive).

Regarding `NC(=O)c1ccsc1N`, the inhibition was 6.02% (inactive).

In the case of `NC(=O)c1ccc(Cn2c(C(=O)c3ccc(Cl)cc3)c3ccccc3[n+]2[O-])cc1`, the inhibition was 2.02% (inactive).

With `COCCn1c(-c2ccc(OC)cc2)cnc1SCC(=O)Nc1cccc2ccccc12`, the inhibition was 57.1% (inactive).

For `CCOc1ccc(CNc2ncc(-c3ccccc3)n2C)cc1`, the inhibition was 8.71% (inactive).

`Cn1c(CCNC(=O)c2ccco2)nc2ccccc21`: the inhibition is -1.68% (inactive).

On to `Cc1cccc(NC(=O)CCCNC(=O)c2ccc(Cl)cc2)n1`, for which the inhibition is -15.3% (inactive).

Consider `COc1cc(Cn2ccnc2)c(OC)cc1Cn1ccnc1`, for which the inhibition is 0.13% (inactive).

On to `COc1ccc(NCc2ccc(OC)c(Cn3ccnc3)c2)c(OC)c1`, for which the inhibition is 17.3% (inactive).

`CCCC(=O)Nc1ccc(-c2csc(NNC(C)=O)n2)cc1`: the inhibition is 8.91% (inactive).

As to `CCc1nc(OCCN(C)C)c2oc3ccccc3c2n1`, the inhibition is 5.77% (inactive).

Take `CN(C)CCOc1ncnc2c1oc1ccccc12`: the inhibition was -7.93% (inactive).

As to `O=C(CCSc1nc(-c2ccco2)cc(C(F)(F)F)n1)NCc1ccccn1`, the inhibition was -4.91% (inactive).

Consider `Cc1nc2scc(-c3cccs3)c2c(=O)n1N`, for which the inhibition was -9.74% (inactive).

With `Cc1ccc(C)n1-n1c(C)nc2scc(-c3cccs3)c2c1=O`, the inhibition is 1.92% (inactive).

Regarding `CCCCc1nn(-c2cc(Cl)ccc2OC)c2c1C(=O)CCC2`, the inhibition was -11.2% (inactive).

Regarding `CCOC(=O)c1nn(-c2ccc(F)cc2)c2nc(CC(C)C)c(C#N)c(=O)n12`, the inhibition is -13.7% (inactive).

Turning to `Cc1cccc(OC(C)C(=O)OCC(=O)N2CCN(c3ccccc3)CC2)c1` (stereo not given), the inhibition is 69.9% (inactive).

As to `CCc1cc(C(=O)OCC(=O)N2CCC(c3ccccc3)=N2)sc1C`, the inhibition was 9.02% (inactive).

In the case of `Cc1ccc(C(=O)OCC(=O)N2CCC(c3ccccc3)=N2)cc1`, the inhibition is -0.51% (inactive).

As to `COc1ccc(NC(=O)c2cc(-c3cc(C)ccc3O)n[nH]2)cc1Cl`, the inhibition was -5.54% (inactive).

Turning to `CC(C)(Oc1ccc(Cl)cc1)C(=O)NCc1n[nH]c(=O)c2ccccc12`, the inhibition was -7.84% (inactive).

With `Cc1nn(C)cc1/C=N/NC(=O)C(C)(C)Oc1ccc(Cl)cc1`, the inhibition is -2.26% (inactive).

For the molecule `CCOc1ccc(NC(=S)Nc2cc(C)[nH]n2)cc1`, the inhibition was 11.8% (inactive).

In the case of `Cc1ccc(CNC(=S)Nc2ccc(C)c([N+](=O)[O-])c2)cc1`, the inhibition is 1.67% (inactive).

For the molecule `Cc1ccc(NC(=S)Nc2cc(-c3ccccc3)[nH]n2)cc1Cl`, the inhibition is 3.77% (inactive).

In the case of `CCOc1ccc(NC(=S)/C(=C(\[O-])c2ccc(C)c([N+](=O)[O-])c2)[n+]2ccccc2)cc1`, the inhibition is -4.46% (inactive).

As for `O=C(CN(C(=O)CNC(=O)c1cccs1)c1ccc(F)cc1)NC1CCCC1`, the inhibition is -5.64% (inactive).

On to `Cc1ccc(C(=O)Nc2cnc3sc(C)nn3c2=O)cc1`, for which the inhibition is -8.53% (inactive).

On to `CC1=C(C(=O)OCC2CCCO2)C(c2ccc(C)cc2)C2=C(CCCC2=O)N1` (stereo not given), for which the inhibition was -4.69% (inactive).

As for `COc1ccc(C2COc3cc(O)ccc3C2)c(OC)c1O` (stereo not given), the inhibition was -7.8% (inactive).

With `CCCSc1nnc(CSc2nc3nc(C)cc(C)n3n2)o1`, the inhibition is 6.82% (inactive).

On to `CCCCSc1nnc(CSc2nc3nc(C)cc(C)n3n2)o1`, for which the inhibition was -4.57% (inactive).

(Values after PubChem BioAssay AID449762 (Southern Research Specialized Biocontainment Screening …, 2010).)
